# Source: PubChem
# ID4 binder = ID4 (human) binding; calls only; 31,000 tested, 1.2% active; small molecule microarray, Flag-ID4 binding, fluorescence F/B; P47928; call rule not given here;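 note: a binder raises fluorescence above local background on the spot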
# p53 PUMA act = restores mutant p53 pathway signaling in SW480 cells | SW480 PUMA-promoter luciferase, p53 mutant reactivation | activation, % at 9.98 µM | 28,000 tested, 1.5% active; in the data active = activation above about 52%
# STK33 inh = human STK33 kinase inhibition; Q9BYT3; ADP-Glo luminescence, MBP substrate; inhibition, % at 12.5 µM; 27,000 tested, 0.44% active; AID 2322; in the data active = inhibition above about 20%
# Target sequence (Q9BYT3 whole entry, looked up): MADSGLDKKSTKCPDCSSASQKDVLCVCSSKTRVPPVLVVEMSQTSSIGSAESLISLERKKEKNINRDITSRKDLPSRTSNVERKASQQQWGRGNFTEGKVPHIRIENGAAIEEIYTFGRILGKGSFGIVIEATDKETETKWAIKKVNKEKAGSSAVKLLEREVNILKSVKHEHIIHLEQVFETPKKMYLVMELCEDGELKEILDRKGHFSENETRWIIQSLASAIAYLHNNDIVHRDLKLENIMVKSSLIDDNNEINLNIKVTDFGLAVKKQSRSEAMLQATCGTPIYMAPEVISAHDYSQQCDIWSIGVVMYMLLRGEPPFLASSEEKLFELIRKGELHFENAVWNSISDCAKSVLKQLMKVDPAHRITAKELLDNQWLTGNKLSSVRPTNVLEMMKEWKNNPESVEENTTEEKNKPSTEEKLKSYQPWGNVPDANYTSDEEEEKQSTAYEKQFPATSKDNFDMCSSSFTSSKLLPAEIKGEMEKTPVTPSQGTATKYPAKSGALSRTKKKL
# * = called active by the depositor; i = inactive; / = no result shown; + = active, no number. A selection: hits, their analogues and other compounds. The true share with any hit is near 2.1%.
SMILES,ID4 binder,p53 PUMA act,STK33 inh
C[C@H](CO)N1C[C@H](C)[C@@H](CN(C)C(=O)Nc2ccccc2)Oc2ccc(NS(C)(=O)=O)cc2C1=O,+,7,/
COc1ccc(NC(=O)Nc2ccc3c(c2)CC(=O)N([C@@H](C)CO)C[C@H](C)[C@H](CN(C)Cc2ccc4c(c2)OCO4)O3)cc1,/,/,5
CN(C)CCCCNC(=O)[C@@H]1C[C@@H]2C(=O)NCC(=O)N2[C@@H]1c1ccc(O)cc1,i,/,-3
Cc1ccc2c(CC(=O)Nc3cccc([N+](=O)[O-])c3)coc2c1C,i,69*,4
COc1ccc([Si](C)(C)[C@@H]2[C@@H](CCO)O[C@]3(C(=O)N(Cc4ccc(N5CCOC5=O)cc4)c4ccccc43)[C@H]2C)cc1,/,/,20*
O=S(=O)(NCCNC/C=C/c1ccc(Br)cc1)c1cccc2cnccc12,/,-10,79*
CC1=CC(C)C2COC(c3ccccc3OCc3ccccc3)C1C2C (stereo not given),/,/,2
CNC[C@H]1Oc2ccc(NC(=O)Cc3cn(C)c4ccccc34)cc2CC(=O)N([C@@H](C)CO)C[C@@H]1C,i,-2,-2
CCOc1ccccc1C(=O)Nc1ccc(S(=O)(=O)Nc2nc(C)cc(C)n2)cc1,i,-3,2
Cc1nn(C(N)=S)c2c1CC(COCCC(C)C)O2 (stereo not given),i,-7,/
CNC[C@H]1OCCCC[C@@H](C)Oc2ccc(NC(=O)Nc3ccc4c(c3)OCO4)cc2C(=O)N([C@@H](C)CO)C[C@H]1C,+,-6,/
CS(=O)(=O)N(CC(=O)Nc1ccccc1Sc1ccccc1)c1ccc(Cl)c(Cl)c1,i,-20,-1
Cc1ccc(C)c(NC(=O)C(C)n2nc(C)c([N+](=O)[O-])c2C)c1 (stereo not given),i,7,-1
O=C(c1cccs1)n1nc(-c2ccccc2)nc1NCc1ccco1,i,86*,6
CNC[C@@H]1Oc2c(NC(=O)c3cnccn3)cccc2C(=O)N([C@@H](C)CO)C[C@@H]1C,+,6,/
Cc1n[nH]c(=S)n(/N=C/C=C/c2ccccc2)c1=O,/,/,1
CC(C)(C)c1ccc(OCC(=O)Nc2cccnc2)c(Br)c1,i,70*,-2
C=CCN(CC=C)CC(O)Cn1cnc2c1c(=O)n(C)c(=O)n2C (stereo not given),/,/,2
Cc1nn(C(=O)c2ccc(Cl)cc2)c(C)c1Sc1nnc(C(F)(F)F)n1C,i,-19,/
COC(=O)c1cc(OC)c(OC)cc1NC(=O)COc1ccc(C(C)(C)C)cc1Br,i,-9,0
COc1cccc(C(=O)/C=c2\[nH]c(=O)/c(=C\c3cccs3)s2)c1,/,/,5
Cc1ccc(C(=O)NCCN2CCOCC2)cc1S(=O)(=O)N1CCCCC1,i,6,0
O=C(c1ccc([N+](=O)[O-])cc1)N(Cc1cc2ccccc2[nH]c1=O)c1ccccc1,+,-36,5
COc1cc(OC)c2c(=O)cc(-c3ccccc3)oc2c1,/,/,-33
CCCc1cc(=O)[nH]c(Nc2nc(C)c3ccc(OC)cc3n2)n1,i,33,-4
SMILES,ID4 binder,p53 PUMA act,STK33 inh
CS(=O)(=O)N(CC(=O)Nc1ccc(C(N)=O)cc1)c1cc(Cl)cc(Cl)c1,i,-15,0
Cc1nnc(Nc2ccc(OCC(=O)N3CCN(c4ccccc4)CC3)cc2)c2ccccc12,i,-43,0
COC(=O)c1c(NC(=S)Nc2ccc(CC(=O)O)cc2)sc(C)c1C,+,0,-1
COC(=O)Nc1nc2ccc(C(=O)c3ccccc3)cc2[nH]1,/,-65,9
Cc1ccc(N(Cc2cc3ccccc3[nH]c2=O)C(=O)c2cccnc2)cc1,i,5,-1
COC(=O)c1ccccc1NC(=O)c1cccc(NC(=O)COc2ccccc2)c1C,i,-3,-5
O=C(CCN1C(=O)c2ccccc2S1(=O)=O)Nc1ccc(Oc2ccccc2)cc1,i,-6,0
Cc1ccc2oc(-c3cccc(NC(=O)COc4ccc(Br)cc4)c3C)nc2c1,i,44,3
CCC(=O)c1ccc2c(c1)N(CC(C)N(C)C)c1ccccc1S2 (stereo not given),/,/,-1
Cc1ccc2nc(-c3ccc(NC(=O)CS(=O)(=O)Cc4ccccc4)cc3)sc2c1,i,75*,4
COC(=O)c1cc(-c2ccccc2)sc1NC(=S)Nc1cn(C)nc1C,+,6,0
Cc1ccccc1NC(=O)c1ccc(C)c(S(=O)(=O)Nc2cc([N+](=O)[O-])ccc2C)c1,+,1,-2
Cc1ccc(NC(=O)COc2ccc(Cl)cc2C)c([N+](=O)[O-])c1,i,64*,4
C[C@H]1CN([C@@H](C)CO)C(=O)Cc2cc(NC(=O)Cc3ccccc3)ccc2O[C@@H]1CN(C)C(=O)Nc1ccc2c(c1)OCO2,i,8,-1
CC1=CCC2[C@](C)(CCC[C@]2(C)C(=O)O)[C@H]1CCc1ccoc1 (stereo not given in full),/,/,-2
CCOC(=O)CSc1nc(-c2ccccc2)nc2sc3c(c12)CCCC3,i,4,3
N#Cc1cc(Oc2ccc(F)cc2)c(-n2nnc3ccccc32)cc1C#N,i,15,/
CN1C(=O)[C@@]2(Cc3ccccc3)SSS[C@]1(CO)C(=O)N2C,/,/,-10
CCn1c(SCC(=O)Nc2cccc(OC)c2)nc2scc(-c3ccccc3)c2c1=O,i,-16,0
O=C(NCc1ccco1)c1ccc(NC(=O)c2ccccc2)cc1,i,7,5
CCc1cc2c(SCC(=O)Nc3cccc(C)c3)ncnc2s1,i,-9,1
CCOC(=O)c1c(CSc2nc(C)cc(C)n2)nc2c3ccccc3ccn12,i,90*,1
C=C1C(O)C(O)C2(CC3C(C)=CCC4C(C)(C(=O)O)CCCC34C)OC2C1O (stereo not given),i,4,-10
O=c1cc(-c2ccccc2)oc2cc(O)ccc12,i,77*,17
Cc1c(NC(=O)COc2ccc(C(C)(C)C)cc2)cccc1C(=O)O,i,24,2
Cc1c(C(=O)C2C(=O)C(=O)N(Cc3cccnc3)C2c2cccs2)cnn1-c1ccccc1 (stereo not given),i,43,2
